# In the library only some 4% were active in any assay of this set; here they are far more common.
# TIM10 inh = TIM10 yeast growth inhibition; S. cerevisiae TIM10 strain growth, BacTiter-Glo luminescence, 24 h; inhibition, % at 10 µM; 1.4% of 330,000 active; AID 463195;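 active = inhibition of 40% or more at the single tested concentration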;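 also: wild-type TIM10 isogenic control strain grown at permissive 25 °C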
# tim10-1 inh = inhibits growth of tim10-1 mutant yeast; AID 463190; 2.2% of 330,000 active; inhibition, % at 20 µM; S. cerevisiae tim10-1 ts strain growth, BacTiter-Glo, 24 h;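 active = inhibition of at least 40%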;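 also: mutant grown at 25 °C; 0% = DMSO wells with yeast and 100% = wells holding no yeast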
# NALP1 inh = inhibitors of NALP1 inflammasome in yeast; S. cerevisiae NALP1/ASC/caspase-1 growth, X-gal OD620, 72 h; 0.61% of 280,000 active; inhibition, % at 10 µM; AID 2071; in the data active = inhibition mostly above about 24%, no sharp cut-off; inactive = mostly below about 32%
# tim23-1 inh = growth inhibitors of tim23-1 mutant yeast; S. cerevisiae tim23-1 growth, BacTiter-Glo luminescence, 24 h; 1.3% of 330,000 active; inhibition, % at 20 µM;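 active = growth inhibition of the mutant yeast at or above 50%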;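 also: temperature-sensitive mutant grown at 25 °C; plate controls were DMSO-treated mutant yeast for no effect and medium wells lacking yeast for full effect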
# NLRP3 yeast inh = NALP3 inhibition in yeast | 0.39% of 330,000 active | Yeast reconstituted NLRP3/ASC/caspase-1, beta-gal luminescence, 24 h | inhibition, % at 10 µM;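 active = inhibition of 50% or more; inactive = inhibition below 50%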;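 also: plate controls were induced DMSO wells for no effect and uninduced yeast grown without galactose for full effect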
# TIM10 conf = TIM10 yeast growth inhibition, confirmed; inhibition, % at 10 µM; 63% of 4,600 active; AID 463215; S. cerevisiae tim10 strain growth, BacTiter-Glo luminescence, 24 h; shares compounds with TIM10 inh;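 active = inhibition of yeast growth at or above a set limit in either of two replicates at 10 µM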;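 also: this counterscreen used the strain with wild-type TIM10; 0% = yeast with DMSO and 100% = medium wells lacking yeast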
# * marks the source's active call; other numbers are inactive results; nt = no result given.
SMILES,TIM10 inh,tim10-1 inh,NALP1 inh,tim23-1 inh,NLRP3 yeast inh,TIM10 conf
Cc1ccc(C(=O)C(C(=O)/C=C/c2ccccc2)=C2SCCCS2)cc1,52*,37,5,32,21,-16
COC(=O)CC(NC(=S)NC(=O)c1ccccc1)c1ccc(Br)cc1 (stereo not drawn),40*,26,3,34,10,37*
O=C(Oc1ccc2c(=O)c(Cl)coc2c1)c1cccnc1,45*,-12,12,-27,7,-13
Cc1ccc(OCCNC(=O)CCc2ccccc2)cc1C,-31,10,nt,5,30,nt
COc1ccc(C(=O)Nc2nnc(Cc3ccc(OC)c(OC)c3)s2)cc1,6,23,16,-13,16,nt
O=C(CSc1nnc(-c2cccs2)n1CC1CCCO1)c1cc2ccccc2o1 (stereo not drawn),41*,31,-8,19,3,-26
N=C1N(/N=C/c2ccccc2)C(=Nc2ccccc2)C(=S)N1c1ccccc1,57*,36,3,47,15,35*
CC(C)NS(=O)(=O)c1ccc(OCC(=O)N2CCN(c3ccccc3)CC2)cc1,11,16,10,-10,3,nt
CCCn1c(O)c(/C=C2\C=NN=C2c2ccccc2)sc1=S,42*,39,24,8,12,24
CC(C)(C)OC(=O)N1CCC[C@H]1C(=O)Nc1ccc(S(=O)(=O)C(F)F)cc1,17,12,36,10,12,nt
O=C(Nc1ncn[nH]1)c1ccc([N+](=O)[O-])cc1[N+](=O)[O-],43*,6,-5,-5,-3,-20
CC(C)c1cc(C(=O)Nc2cccc(Cl)c2)no1,19,20,17,24,43,nt
O=C(CNc1ccc(F)cc1)N/N=C/c1c(O)ccc2ccccc12,44*,-8,-10,39,19,42*
Cc1ccccc1-c1nc(CN2CCN(C(=O)c3ccco3)CC2)c(C)o1,9,7,3,18,-5,nt
O=C(c1ccco1)N(Cc1ccccc1)c1cccc([N+](=O)[O-])c1,44*,32,1,-11,-12,31
O=C(Nc1ccc(OC(F)(F)F)cc1)Nc1cccc([N+](=O)[O-])c1,45*,29,59*,36,43,34*
O=C1C(Nc2cccc(O)c2)=C(N2CCCCC2)C(=O)c2ccccc21,46*,11,13,17,-2,40*
COc1ccc(S(=O)(=O)n2nc(OC(=O)c3ccccc3Br)cc2N)cc1,50*,35,-25,30,5,19
O=c1c(Cc2ccc(F)cc2)c(O)ccn1CCCn1ccnc1,-3,5,9,-5,11,nt
Cc1cc(C)nc(NC(=S)NC(=O)c2ccccc2F)n1,12,9,nt,18,7,nt
CCOC(=O)c1c(-c2ccccc2)csc1NC(=O)CSc1nnc(C)s1,20,22,30,25,21,nt
COc1ccccc1N1CCN(c2nc(C)nc3c2oc2ccccc23)CC1,nt,nt,2,nt,nt,nt
CCOC(=O)C1=NN(C(=O)c2ccc(OC)cc2)C(O)(c2ccc(Cl)cc2)C1 (stereo not drawn),20,28,37,39,7,nt
CCc1ccc(-n2c(SCC(=O)NC3CCS(=O)(=O)C3)nc3ccccc3c2=O)cc1 (stereo not drawn),2,6,nt,9,19,nt
Cc1cccc(OCC(O)CN2CCN(c3ccccn3)CC2)c1C (stereo not drawn),98*,-6,-1,-6,9,1
SMILES,TIM10 inh,tim10-1 inh,NALP1 inh,tim23-1 inh,NLRP3 yeast inh,TIM10 conf
Cc1ccc2nc(-c3cccnc3)c(NC3CCCCC3)n2c1,22,28,-25,31,12,nt
Oc1ccccc1Cn1c(-c2ccccc2O)nc2ccccc21,52*,35,31,3,-6,22
CCOC(=O)Nc1cccc(OCC(=O)Nc2ccccc2OC)c1,42*,34,nt,46,16,15
Nc1c(C(=O)O)sc2nc(-c3ccccc3)c3c(c12)CCCC3,31,25,18,42,15,nt
Cc1cc(C)n(CCc2nc(-c3ccc(C(C)(C)C)cc3)cs2)n1,37,34,18,42,13,nt
CCCn1c2c(c(O)c(C(=O)Nc3ncccc3C)c1=O)CCCC2,45*,25,14,49,-9,8
CCC/C(O)=C1\C(=O)CC(c2ccccc2)CC1=NC(C)C(=O)O (stereo not drawn),-2,13,26,-6,3,nt
O=C(NCCN1CCOCC1)c1ccc(/C=C2\Sc3ccccc3N(Cc3ccccc3F)C2=O)cc1,13,33,-2,32,13,nt
Cc1ccc(NC(=S)Nc2ccc(OC(F)F)c(Cl)c2)cc1Cl,nt,nt,6,nt,nt,nt
COc1cc(SC)ccc1C(=O)Nc1ncc(Cl)cc1Cl,48*,17,-8,9,21,-8
Cc1ccc(C)c(N2N=C(C(=O)Nc3ccc(N4CCOCC4)cc3)CCC2=O)c1,5,-6,nt,14,19,nt
CC1CCN(C(=O)c2ccc(NC3=C(Cl)C(=O)N(Cc4ccccc4)C3=O)cc2)CC1,41*,22,nt,40,30,42*
CCCCN(C)C(=O)C1CCCN(S(=O)(=O)c2ccc3c(c2)CC(C)N3C(=O)C2CC2)C1 (stereo not drawn),-12,39,9,28,1,nt
Cc1c(Cl)cccc1NC(=S)NCCC(C)C,49*,29,22,23,-16,34*
CCNS(=O)(=O)c1ccc(NC(=O)c2ccc(Cn3cc([N+](=O)[O-])cn3)o2)cc1,47*,-7,21,9,13,3
COC(=O)c1cc(-c2ccc(C)o2)nc2ccccc12,22,23,13,15,25,nt
O=C(Nc1cccc(O)c1)c1ccccc1,40*,16,28,26,8,-10
Cc1ccc(NC(=O)CCS(=O)(=O)c2ccc(Br)s2)cc1,13,1,10,22,11,nt
O=C(Oc1cc2oc(=O)c3c(c2cc1Cl)CCCC3)c1ccco1,51*,37,nt,13,30,32*
CC(C)NC(=O)Nc1ccc(Br)cc1Cl,4,24,0,-6,19,nt
Cc1ccc(S(=O)(=O)N(CC(=O)NC2CCCCCC2)c2ccccc2F)cc1,40*,16,10,8,-2,11
CC(OC(=O)Cn1nnc2ccccc21)C(=O)NC1CCCC1 (stereo not drawn),5,-24,10,3,15,nt
Cn1c(CS(=O)Cc2c(Cl)cccc2Cl)nnc1SCc1c(Cl)cccc1Cl (stereo not drawn),35,32,35,39,-4,nt
COc1ccc(Oc2nc(-c3ccccn3)nc3ccccc23)cc1,41*,13,15,45,26,34*
CC(=O)Nc1ccc(N2C(=O)CSC2c2cccc(Br)c2)cc1 (stereo not drawn),-5,15,-21,2,17,nt

# Bioassay records from PubChem.
